# PubChem BioAssay (NCATS)
# Inconclusive results are not listed. Where a call stands in place of a potency, no number is given. The source made the active and inactive calls. The call rests on the fitted dose curve; in most records, active means well fitted inhibition curve with a large enough effect; inconclusive means small, poorly fitted or top-dose-only effect; inactive means no such curve, though single readings can be large or run the other way. Where a SMILES comes first, the peptide text is derived from it. The star is where a group is joined. AFC = O=c1cc(C(F)(F)F)c2ccc(N*)cc2o1
# Assay: Primary qHTS for inhibitors of nuclear receptor binding SET domain protein 2 (NSD2) in an RCH-ACV wild type WT cells (2C) (AID 1645877); further: nearly all actives have a fitted effect of over 70% in size
# Details: RCH-ACV (leukaemia line) NSD2 WT (2C) viability, CellTiter-Glo, 72 h; series mostly up to 44.9 µM
row,SMILES,Potency
1,C[C@H](NCc1ccc(OCc2ccccc2F)cc1)C(N)=O,inactive
2,CC(=O)N[C@@H](CC(C)C)C(=O)N[C@@H](CCC(=O)O)C(=O)N[C@@H](CCC(=O)O)C(=O)N[C@@H](CC(=O)O)C(=O)Nc1ccc2c(C(F)(F)F)cc(=O)oc2c1 (Ac-LEED-{AFC}),inactive
3,CC(C)(O)c1ccc2c(c1)C(=O)CC1[C@](C)(CO)CCC[C@]21C (some centres not stated),inactive
4,O=C(NCc1ccc(OC(F)(F)F)cc1)C1c2ccccc2C(=O)N1C1CCOCC1 (configuration not stated),inactive
5,CCn1cc(C2=NOC(C(=O)Nc3c(C)n(C)n(-c4ccccc4)c3=O)C2)c(C)n1 (configuration not stated),inactive
6,Cn1c(=O)cc(N2CCCC(N)C2)n(Cc2ccccc2C#N)c1=O (configuration not stated),inactive
7,COc1cc(N2CCC(O)CC2)ccc1Nc1cc(Nc2ccccc2S(=O)(=O)C(C)C)c2cc[nH]c2n1,inactive
8,FC(F)(F)c1cc(C(F)(F)F)c2ccc3nc(-c4nnco4)cn3c2n1,inactive
9,O=C(c1ccccn1)c1cnn2c(-c3ccncc3)ccnc12,inactive
10,Nc1nc(CC(=O)Nc2ccc(CCNCC(O)c3ccccc3)cc2)cs1 (configuration not stated),inactive
11,O=C(O)[C@H]1CCCC[C@H]1C(=O)N1CCc2ccccc2[C@H]1CN1C(=O)c2ccccc2C1=O,inactive
12,Cc1nn(C)c2c1C(c1ccc(C(F)(F)F)cc1)C(C#N)=C(N)O2 (configuration not stated),inactive
